Experimental data from the supplement of paper PMC10849652.
Targets with a hit are over-represented here; the source holds about 8,800 in all. About 0.5% of all pairs of compound and target were hits.

How the values were obtained:
Assay in all cases: log2 fold change, soluble protein after heating vs DMSO (PISA); higher = thermal stabilisation; K562 lysate, 10 uM; active = over 0.2 and 3.5 SD of the protein, either way, in both replicates (recomputed)
lapatinib = compound: CS(=O)(=O)CCNCc1ccc(-c2ccc3ncnc(Nc4ccc(OCc5cccc(F)c5)c(Cl)c4)c3c2)o1 [lapatinib]
Procedure, shortened: (§1)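 Values give the log-two fold change in thermal stability against solvent controls, from duplicates. Crude K562 extract at 1 mg/mL protein, made by dounce homogenisation in PBS pH 7.4 with 1 mM MgCl2, was treated with 10 μM compound for 30 min. After 3 min heating across 48°C-58°C, aliquots were pooled, adjusted to 0.5% NP-40 at 4°C and centrifuged at 21,000xg for 90 min. The supernatant was measured by TMTpro 16plex LC-MS/MS with channel sums equalised.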

pictilisib = compound: CS(=O)(=O)N1CCN(Cc2cc3nc(-c4cccc5[nH]ncc45)nc(N4CCOCC4)c3s2)CC1 [pictilisib]
Procedure, shortened: as §1

crizotinib = compound: C[C@@H](Oc1cc(-c2cnn(C3CCNCC3)c2)cnc1N)c1c(Cl)ccc(F)c1Cl [crizotinib]
Procedure, shortened: as §1

[1] = compound: C[C@H](C1=CC=C(C=C1)C(=O)NC2=C3C=CNC3=NC=C2)N
Procedure, shortened: as §1

duvelisib = compound: C[C@H](Nc1ncnc2nc[nH]c12)c1cc2cccc(Cl)c2c(=O)n1-c1ccccc1 [duvelisib]
Procedure, shortened: as §1

gandotinib = compound: Cc1cc(Nc2cc(CN3CCOCC3)c3nc(C)c(Cc4ccc(Cl)cc4F)n3n2)n[nH]1 [gandotinib]
Procedure, shortened: as §1

tozasertib = compound: Cc1cc(Nc2cc(N3CCN(C)CC3)nc(Sc3ccc(NC(=O)C4CC4)cc3)n2)n[nH]1 [tozasertib]
Procedure, shortened: as §1

doramapimod = compound: Cc1ccc(-n2nc(C(C)(C)C)cc2NC(=O)Nc2ccc(OCCN3CCOCC3)c3ccccc23)cc1 [doramapimod]
Procedure, shortened: as §1

bafetinib = compound: Cc1ccc(NC(=O)c2ccc(CN3CC[C@H](N(C)C)C3)c(C(F)(F)F)c2)cc1Nc1nccc(-c2cncnc2)n1 [bafetinib]
Procedure, shortened: as §1

[2] = compound: Cc1cccc(CC(=O)N2CCc3c2ccc(-c2cn(C)c4ncnc(N)c24)c3F)n1
Procedure, shortened: as §1

nilotinib = compound: Cc1cn(-c2cc(NC(=O)c3ccc(C)c(Nc4nccc(-c5cccnc5)n4)c3)cc(C(F)(F)F)c2)cn1 [nilotinib]
Procedure, shortened: as §1

[3] = compound: Cc1nc(Nc2n[nH]c3c2CN(C(=O)N[C@H](CN(C)C)c2ccccc2)C3(C)C)c2sccc2n1
Procedure, shortened: as §1

dasatinib = compound: Cc1nc(Nc2ncc(C(=O)Nc3c(C)cccc3Cl)s2)cc(N2CCN(CCO)CC2)n1 [dasatinib]
Procedure, shortened: as §1

[4] = compound: Cc1ncc(-c2ccnc(Nc3ccc(S(C)(=O)=O)cc3)n2)n1C(C)C
Procedure, shortened: as §1

[5] = compound: Cn1cc(-c2ccc3c(c2)CCN3C(=O)Cc2cccc(C(F)(F)F)c2)c2c(N)ncnc21
Procedure, shortened: as §1

quisinostat = compound: Cn1cc(CNCC2CCN(c3ncc(C(=O)NO)cn3)CC2)c2ccccc21 [quisinostat]
Procedure, shortened: as §1

tipifarnib = compound: Cn1cncc1[C@@](N)(c1ccc(Cl)cc1)c1ccc2c(c1)c(-c1cccc(Cl)c1)cc(=O)n2C [tipifarnib]
Procedure, shortened: as §1

[6] = compound: NC(=O)Nc1cc(-c2cccc(F)c2)sc1C(=O)N[C@H]1CCCNC1
Procedure, shortened: as §1

[7] = compound: NC(=O)c1cnc(N[C@@H]2CCCC[C@@H]2N)nc1Nc1cccc(-n2nccn2)c1
Procedure, shortened: as §1

[8] = compound: NC1(c2ccc(-c3nc4ccn5c(=O)[nH]nc5c4cc3-c3ccccc3)cc2)CCC1
Procedure, shortened: as §1

Measured: log2 fold change

MBOAT2 (UniProt Q6ZWT7)
active: gandotinib 0.319
inactive: lapatinib -0.067 | pictilisib 0.061 | crizotinib -0.005 | [1] -0.175 | duvelisib 0.009 | tozasertib 0.106 | doramapimod -0.12 | bafetinib -0.049 | [2] 0.281 | nilotinib -0.006 | [3] -0.095 | dasatinib -0.178 | [4] 0.024 | [5] -0.027 | quisinostat -0.042 | tipifarnib 0.12 | [6] 0.011 | [7] 0.03 | [8] -0.012

LYAR (UniProt Q9NX58)
active: [1] 0.269
inactive: lapatinib 0 | pictilisib 0.025 | crizotinib 0.005 | duvelisib 0.017 | gandotinib -0.119 | tozasertib -0.025 | doramapimod -0.017 | bafetinib -0.008 | [2] -0.099 | nilotinib 0.01 | [3] -0.021 | dasatinib 0.002 | [4] 0.005 | [5] 0.014 | quisinostat 0.003 | tipifarnib 0 | [6] -0.002 | [7] -0.016 | [8] -0.012

KMT2B (UniProt Q9UMN6)
inactive: crizotinib 0.073 | duvelisib -0.034 | tozasertib 0.073 | doramapimod -0.033 | dasatinib 0.013 | [5] 0.108 | quisinostat 0.346 | [6] -0.047 | [8] 0.122

KIF21A (UniProt H0YI78)
inactive: lapatinib -0.11 | pictilisib 0.052 | duvelisib -0.013 | bafetinib 0.187 | nilotinib 0.067 | [3] -0.005 | dasatinib 0.044 | [4] 0.143 | [5] 0.055 | tipifarnib -0.069 | [7] 0.104 | [8] 0.082

MRC2 (UniProt Q9UBG0)
inactive: crizotinib -0.3 | [1] -0.192 | duvelisib -0.49 | gandotinib 0.075 | tozasertib 0.063 | doramapimod 0.035 | [2] -0.184 | nilotinib -0.001 | [3] -0.055 | dasatinib -0.201 | [4] 0.26 | [5] 0.073 | quisinostat -0.056 | tipifarnib 0.083 | [6] 0.144 | [8] 0.068

LYN isoform 2 (UniProt P07948)
inactive: crizotinib 0.049 | [1] 0.026 | duvelisib -0.357 | tozasertib 0.126 | doramapimod -0.076 | [2] -0.006 | nilotinib 0.125 | [3] 0.143 | dasatinib 0.438 | [4] 0.257 | [5] 0.061 | quisinostat -0.111 | tipifarnib -0.615 | [6] 0.748 | [8] -0.053
active: gandotinib 0.891

MAP4K4 isoform 3 (UniProt O95819)
active: [6] 0.27
inactive: lapatinib -0.061 | pictilisib -0.049 | [1] 0.201 | duvelisib 0.078 | gandotinib -0.088 | tozasertib 0.014 | doramapimod 0.087 | bafetinib 0.03 | [2] -0.01 | nilotinib -0.108 | [3] 0.03 | dasatinib -0.103 | [4] 0.002 | [5] 0.006 | quisinostat -0.103 | tipifarnib 0.038 | [7] 0.02 | [8] -0.032

MPP5 (UniProt Q8N3R9)
inactive: pictilisib -0.091 | crizotinib -0.028 | [1] -0.003 | duvelisib -0.017 | gandotinib 0.01 | tozasertib -0.033 | doramapimod 0.115 | bafetinib -0.043 | [2] 0.099 | nilotinib 0.015 | [3] -0.013 | dasatinib 0.028 | [4] -0.069 | [5] 0.009 | quisinostat -0.052 | tipifarnib 0.142 | [6] 0.002 | [8] -0.053

MEGF8 (UniProt Q7Z7M0)
inactive: pictilisib -0.015 | crizotinib 0.113 | [1] -0.077 | duvelisib -0.167 | gandotinib -0.101 | tozasertib 0.02 | doramapimod -0.028 | bafetinib 0.068 | [2] -0.011 | dasatinib -0.059 | [5] -0.003 | quisinostat 0.047 | [6] -0.073 | [8] -0.073

MAP3K6 (UniProt O95382)
Chain of UniProt O95382 (O95382 whole entry, looked up): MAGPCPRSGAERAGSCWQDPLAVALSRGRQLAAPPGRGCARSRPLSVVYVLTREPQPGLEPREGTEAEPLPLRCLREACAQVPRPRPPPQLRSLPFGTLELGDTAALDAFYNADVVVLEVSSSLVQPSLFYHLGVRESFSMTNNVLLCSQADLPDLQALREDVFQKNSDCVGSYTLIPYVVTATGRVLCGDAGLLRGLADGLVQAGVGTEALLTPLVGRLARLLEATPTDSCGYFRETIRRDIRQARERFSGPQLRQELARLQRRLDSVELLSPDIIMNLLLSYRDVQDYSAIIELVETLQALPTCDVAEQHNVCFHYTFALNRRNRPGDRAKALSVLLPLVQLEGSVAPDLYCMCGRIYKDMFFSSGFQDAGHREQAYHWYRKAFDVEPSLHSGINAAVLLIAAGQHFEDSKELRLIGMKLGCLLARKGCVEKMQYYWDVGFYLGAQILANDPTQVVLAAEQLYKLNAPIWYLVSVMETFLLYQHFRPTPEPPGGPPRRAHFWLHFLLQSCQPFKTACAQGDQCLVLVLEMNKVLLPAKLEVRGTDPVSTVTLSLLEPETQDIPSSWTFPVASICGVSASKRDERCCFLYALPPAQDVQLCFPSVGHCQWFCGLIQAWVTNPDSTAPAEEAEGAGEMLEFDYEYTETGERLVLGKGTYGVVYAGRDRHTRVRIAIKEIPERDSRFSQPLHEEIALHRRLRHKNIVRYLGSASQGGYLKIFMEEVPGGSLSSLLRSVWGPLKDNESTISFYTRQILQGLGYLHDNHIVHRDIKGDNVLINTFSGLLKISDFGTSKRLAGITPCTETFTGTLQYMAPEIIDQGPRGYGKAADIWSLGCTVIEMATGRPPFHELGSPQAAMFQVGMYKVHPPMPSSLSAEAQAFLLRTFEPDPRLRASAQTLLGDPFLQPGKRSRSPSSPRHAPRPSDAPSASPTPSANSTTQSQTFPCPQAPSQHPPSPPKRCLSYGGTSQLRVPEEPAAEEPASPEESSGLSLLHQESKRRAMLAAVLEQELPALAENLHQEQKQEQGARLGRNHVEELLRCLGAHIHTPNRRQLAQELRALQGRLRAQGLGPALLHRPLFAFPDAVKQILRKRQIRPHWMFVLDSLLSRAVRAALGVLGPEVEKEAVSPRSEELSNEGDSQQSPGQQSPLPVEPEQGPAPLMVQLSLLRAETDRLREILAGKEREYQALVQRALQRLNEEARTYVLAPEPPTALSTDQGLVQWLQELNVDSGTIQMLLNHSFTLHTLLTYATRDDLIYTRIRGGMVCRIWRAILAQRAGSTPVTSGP
inactive: tozasertib -0.061 | nilotinib 0.122 | [3] -0.023 | [4] 0.006 | tipifarnib -0.011

MEX3A (UniProt A1L020)
inactive: duvelisib 0.196 | nilotinib 0.026 | [3] -0.069 | dasatinib -0.029 | [4] -0.137 | [5] -0.084 | tipifarnib 0.211

KLC1 isoform 10 (UniProt Q07866)
inactive: pictilisib -0.167 | tozasertib 0.016 | bafetinib 0.032 | [8] -0.159

KIF26A (UniProt Q9ULI4)
Chain of UniProt Q9ULI4 (Q9ULI4 whole entry, looked up): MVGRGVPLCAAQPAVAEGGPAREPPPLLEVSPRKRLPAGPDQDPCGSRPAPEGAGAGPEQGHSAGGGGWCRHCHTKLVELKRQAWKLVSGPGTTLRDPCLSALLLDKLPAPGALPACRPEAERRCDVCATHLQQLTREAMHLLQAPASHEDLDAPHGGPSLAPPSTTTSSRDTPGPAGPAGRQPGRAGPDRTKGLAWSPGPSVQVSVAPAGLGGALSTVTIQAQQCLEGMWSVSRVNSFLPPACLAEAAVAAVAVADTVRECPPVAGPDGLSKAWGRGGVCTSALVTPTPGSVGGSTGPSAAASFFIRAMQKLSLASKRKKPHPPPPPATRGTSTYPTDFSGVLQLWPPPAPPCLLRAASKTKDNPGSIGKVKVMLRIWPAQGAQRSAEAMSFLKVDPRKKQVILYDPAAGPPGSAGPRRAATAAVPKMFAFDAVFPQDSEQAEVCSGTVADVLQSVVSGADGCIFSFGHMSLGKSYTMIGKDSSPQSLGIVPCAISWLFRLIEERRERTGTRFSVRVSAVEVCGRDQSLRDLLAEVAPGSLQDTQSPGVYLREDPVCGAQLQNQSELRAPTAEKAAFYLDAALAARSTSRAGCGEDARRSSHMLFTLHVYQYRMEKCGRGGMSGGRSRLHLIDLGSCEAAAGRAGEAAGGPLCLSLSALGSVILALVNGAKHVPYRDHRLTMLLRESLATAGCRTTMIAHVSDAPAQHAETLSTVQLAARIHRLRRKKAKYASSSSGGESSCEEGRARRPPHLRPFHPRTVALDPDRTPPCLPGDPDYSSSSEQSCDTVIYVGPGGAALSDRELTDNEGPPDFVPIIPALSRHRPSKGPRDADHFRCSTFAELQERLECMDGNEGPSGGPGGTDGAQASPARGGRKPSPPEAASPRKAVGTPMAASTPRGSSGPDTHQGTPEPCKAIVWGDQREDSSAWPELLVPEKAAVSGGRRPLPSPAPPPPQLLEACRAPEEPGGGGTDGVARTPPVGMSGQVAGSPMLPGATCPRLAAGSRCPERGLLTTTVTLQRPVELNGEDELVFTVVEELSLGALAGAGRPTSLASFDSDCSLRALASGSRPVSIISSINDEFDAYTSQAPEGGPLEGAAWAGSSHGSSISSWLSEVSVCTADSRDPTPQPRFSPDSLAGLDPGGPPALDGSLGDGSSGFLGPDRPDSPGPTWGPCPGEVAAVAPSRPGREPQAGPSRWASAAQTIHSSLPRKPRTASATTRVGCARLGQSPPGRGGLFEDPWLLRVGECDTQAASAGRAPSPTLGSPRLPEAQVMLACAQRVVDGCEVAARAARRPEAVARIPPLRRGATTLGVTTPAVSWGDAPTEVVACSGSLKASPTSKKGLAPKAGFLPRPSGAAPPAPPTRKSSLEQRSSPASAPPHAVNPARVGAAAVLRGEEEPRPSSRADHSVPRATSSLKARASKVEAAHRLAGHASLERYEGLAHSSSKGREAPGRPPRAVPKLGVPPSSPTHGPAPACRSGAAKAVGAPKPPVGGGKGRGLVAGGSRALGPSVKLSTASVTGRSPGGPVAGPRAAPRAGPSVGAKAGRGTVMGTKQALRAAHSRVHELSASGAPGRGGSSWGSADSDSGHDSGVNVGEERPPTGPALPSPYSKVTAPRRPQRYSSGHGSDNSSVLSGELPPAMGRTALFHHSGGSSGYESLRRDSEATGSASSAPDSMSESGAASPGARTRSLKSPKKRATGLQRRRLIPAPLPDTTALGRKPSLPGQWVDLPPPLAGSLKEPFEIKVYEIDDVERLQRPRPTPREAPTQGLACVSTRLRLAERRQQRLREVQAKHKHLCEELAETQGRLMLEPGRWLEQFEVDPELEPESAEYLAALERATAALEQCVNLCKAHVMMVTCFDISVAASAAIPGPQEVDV
inactive: pictilisib 0.039 | crizotinib 0.013 | [1] -0.065 | duvelisib -0.017 | gandotinib 0.003 | tozasertib 0.086 | doramapimod -0.002 | bafetinib -0.055 | [2] 0.002 | nilotinib 0.035 | [3] -0.013 | dasatinib 0.003 | [4] 0.01 | [5] 0.014 | quisinostat -0.092 | tipifarnib 0.226 | [6] -0.078 | [8] -0.091

MAP3K4 isoform 2 (UniProt Q9Y6R4)
inactive: crizotinib 0.044 | doramapimod -0.007 | quisinostat 0.009 | [6] 0.112

MAPK7 (UniProt Q13164)
Chain of UniProt Q13164 (Q13164 whole entry, looked up): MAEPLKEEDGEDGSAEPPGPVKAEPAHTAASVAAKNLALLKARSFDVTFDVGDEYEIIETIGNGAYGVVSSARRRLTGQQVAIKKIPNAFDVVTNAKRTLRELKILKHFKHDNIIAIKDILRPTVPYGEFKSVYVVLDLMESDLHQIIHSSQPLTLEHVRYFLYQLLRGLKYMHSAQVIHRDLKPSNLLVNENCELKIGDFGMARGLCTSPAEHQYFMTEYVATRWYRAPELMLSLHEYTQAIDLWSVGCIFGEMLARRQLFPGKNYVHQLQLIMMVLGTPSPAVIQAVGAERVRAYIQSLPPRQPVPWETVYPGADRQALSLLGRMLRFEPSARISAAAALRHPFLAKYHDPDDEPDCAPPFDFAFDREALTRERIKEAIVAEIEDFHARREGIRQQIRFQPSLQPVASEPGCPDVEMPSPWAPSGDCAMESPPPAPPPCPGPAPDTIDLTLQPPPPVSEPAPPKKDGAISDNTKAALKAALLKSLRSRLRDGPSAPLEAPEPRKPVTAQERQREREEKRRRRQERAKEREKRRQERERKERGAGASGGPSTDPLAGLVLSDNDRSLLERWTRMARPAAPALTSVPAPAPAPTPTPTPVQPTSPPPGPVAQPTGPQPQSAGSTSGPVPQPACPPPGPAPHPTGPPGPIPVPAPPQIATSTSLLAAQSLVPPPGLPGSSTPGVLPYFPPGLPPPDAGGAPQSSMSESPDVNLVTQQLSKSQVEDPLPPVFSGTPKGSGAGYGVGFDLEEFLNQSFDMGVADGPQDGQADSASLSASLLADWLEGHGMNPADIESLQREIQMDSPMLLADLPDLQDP
inactive: lapatinib -0.145 | crizotinib 0.246 | [1] -0.083 | gandotinib 0.161 | tozasertib -0.029 | doramapimod 0.01 | [2] -0.099 | quisinostat -0.156 | [6] -0.044 | [7] 0.028 | [8] 0.011

MAPK12 (UniProt P53778)
active: [1] 0.868 | [5] 0.375
inactive: pictilisib 0.059 | duvelisib -0.061 | gandotinib -0.15 | tozasertib 0.248 | bafetinib 0 | [2] -0.163 | nilotinib 0.082 | [3] 0.048 | dasatinib -0.057 | [4] 0.085 | quisinostat 0.051 | tipifarnib -0.005 | [6] -0.015 | [8] -0.044

MAP4K2 (UniProt Q12851)
inactive: lapatinib -0.164 | pictilisib 0.126 | [1] 0.145 | duvelisib 0.077 | gandotinib 0.273 | tozasertib 0.054 | doramapimod 0.035 | bafetinib -0.126 | [2] -0.015 | dasatinib 0.511 | [5] 0.123 | quisinostat -0.193 | [7] 0.159 | [8] -0.062
active: [6] 0.965

KIFC3 isoform 6 (UniProt Q9BVG8)
Chain of UniProt Q9BVG8 (Q9BVG8 whole entry, looked up): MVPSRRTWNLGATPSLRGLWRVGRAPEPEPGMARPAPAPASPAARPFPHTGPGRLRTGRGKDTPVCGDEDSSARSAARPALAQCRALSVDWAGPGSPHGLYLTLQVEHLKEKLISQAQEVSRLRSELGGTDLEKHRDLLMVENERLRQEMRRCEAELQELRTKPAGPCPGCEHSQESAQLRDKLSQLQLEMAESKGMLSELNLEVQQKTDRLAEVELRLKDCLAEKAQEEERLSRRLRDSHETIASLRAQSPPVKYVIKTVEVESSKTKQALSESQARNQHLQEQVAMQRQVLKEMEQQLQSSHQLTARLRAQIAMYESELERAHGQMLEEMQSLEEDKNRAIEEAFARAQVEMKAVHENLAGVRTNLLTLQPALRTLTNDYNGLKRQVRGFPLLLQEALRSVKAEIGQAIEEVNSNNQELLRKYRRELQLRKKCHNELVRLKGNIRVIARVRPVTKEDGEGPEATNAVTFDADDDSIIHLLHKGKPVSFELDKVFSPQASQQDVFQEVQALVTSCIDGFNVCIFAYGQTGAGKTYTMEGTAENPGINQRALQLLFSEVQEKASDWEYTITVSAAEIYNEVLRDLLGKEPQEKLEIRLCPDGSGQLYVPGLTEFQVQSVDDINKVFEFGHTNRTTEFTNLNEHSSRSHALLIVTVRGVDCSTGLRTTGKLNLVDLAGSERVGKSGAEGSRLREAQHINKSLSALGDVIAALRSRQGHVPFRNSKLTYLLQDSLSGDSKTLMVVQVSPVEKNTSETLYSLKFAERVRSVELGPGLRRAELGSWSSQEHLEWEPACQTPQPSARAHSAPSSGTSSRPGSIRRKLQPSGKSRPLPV
active: [1] -1.85
inactive: pictilisib -0.127 | crizotinib -0.21 | duvelisib 0.089 | gandotinib 0.111 | tozasertib -0.111 | doramapimod -0.034 | bafetinib -0.221 | [2] 0.296 | dasatinib -0.055 | [5] -0.146 | quisinostat -0.189 | [6] 0.079 | [8] -0.213

MAPK3 (UniProt H0YEX6)
inactive: nilotinib -0.522 | [3] 0.646 | [4] 0.12 | tipifarnib 0.097

MAP4K4 isoform 6 (UniProt O95819)
inactive: lapatinib -0.002 | pictilisib -0.092 | duvelisib -0.038 | tozasertib 0.102 | bafetinib 0.016 | dasatinib -0.01 | [5] 0.115 | [7] 0.021 | [8] 0.083

MDM1 (UniProt Q8TC05)
active: [1] -1.42 | [2] 0.554
inactive: lapatinib -0.004 | duvelisib 0.05 | gandotinib 0.336 | tozasertib 0.083 | nilotinib -0.073 | [3] -0.008 | dasatinib 0.015 | [4] -0.149 | [5] 0.056 | tipifarnib 0.006 | [7] -0.005 | [8] 0.061

LY6E (UniProt Q16553)
Chain of UniProt Q16553 (Q16553 whole entry, looked up): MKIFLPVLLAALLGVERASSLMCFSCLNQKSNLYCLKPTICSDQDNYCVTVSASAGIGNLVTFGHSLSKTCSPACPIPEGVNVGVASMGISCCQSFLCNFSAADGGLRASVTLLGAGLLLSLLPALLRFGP
active: [1] -1.51
inactive: lapatinib -0.026 | pictilisib 0.071 | gandotinib 0.412 | tozasertib 0.079 | bafetinib -0.2 | [2] 0.588 | nilotinib -0.141 | [3] 0.031 | [4] 0.056 | tipifarnib 0.033 | [7] 0.08
